Laboratory results reported in PubChem BioAssay (NCI).
The panel holds about 83,000 compounds, 20% with a hit somewhere; the sample as a whole holds those more often.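 Each cell line was grown in a 96-well plate and treated with one concentration of compound for 48 hours. Values below 10 were considered active.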 A number with no mark means an inactive call. Activity calls are given as the source filed them.

test system: 786-0 renal; experiment: NCI-60 one-dose screen, 48 h (100 = growth as untreated, 0 = no growth, -100 = all killed); conditions: 10 µM unless noted

Row | Compound | growth
1 | CC1(C)CC[C@]2(C(=O)O)CC[C@]3(C)C(=CCC4[C@@]5(C)C[C@@H](O)[C@@H]6OC(c7ccccc7O)OC[C@@]6(C)C5CC[C@]43C)C2C1 (some centres undefined) | 22.2%
2 | CN(c1ccc(Br)cc1)S(=O)(=O)c1ccc(-c2cnc(C3CC3)o2)cc1 | 52.9%
3 | CN1CCN(c2nc(-c3csc(-c4ccncc4)n3)cc3ccccc23)CC1 | 65.7%
4 | O=C(O)c1ccc(-n2cc(CNc3ccc(F)cc3)c(-c3ccc(C(F)(F)F)cc3)n2)cc1 | 105%
5 | CSc1nccc(-c2c(-c3ccc(F)c(OCc4ccc(F)cc4)c3)nc3sccn23)n1 | 74.4%
6 | O=C(COc1ccc(C2SCC(=O)N2c2ccccc2)cc1)c1ccccc1 (centres undefined) | 102%
7 | O=C(O)CNS(=O)(=O)c1ccc(Oc2ccc(S(=O)(=O)NCC(=O)O)cc2)cc1 | 100%
8 | Cn1nc(Nc2ccccc2)c(C(=O)NN)c1N | 109%
9 | COc1cc(/C=N/n2cnc3oc(-c4ccccc4)cc3c2=N)cc(CN2CCN(C)CC2)c1O | 62.5%
10 | CC(C)SC1=NC(=C(C(=N1)NC2=ClC=CC=C2)C#N)C3=CC=CC=C3 | 34.7%
11 | NS(=O)(=O)c1ccc(Nc2nc(N/N=C/c3ccc(F)cc3)nc(Nc3ccccc3)n2)cc1 | 58.8%
12 | C#C[C@]1(O)CC[C@H]2[C@@H]3CC=C4c5sc(Nc6cccc(C)n6)nc5CC[C@]4(C)[C@H]3CC[C@@]21C | -70.7% (active)
13 | CNC(=O)c1cc(Oc2ccc3nc(NC(=O)c4cc(C)cc(C)c4)sc3c2)ccn1 | 59%
14 | C=C(C)[C@@H]1CC[C@]2(COS(C)(=O)=O)CC[C@]3(C)[C@H](CC[C@@H]4[C@@]5(C)CCCNC(C)(C)[C@@H]5CC[C@]43C)[C@@H]12 | 91.5%
15 | CC(C)=CCc1c2c(c(O)c3c1O[C@]14C(=C[C@@H]5C[C@H]1C(C)(C)O[C@@]4(C/C=C(/C)C(=O)O)C5=O)C3=O)CC(O)C(C)(C)O2 (some centres undefined) | -39.6% (active)
16 | O=C(Cn1cc(CN2C(=O)c3ccc([N+](=O)[O-])cc3C2=O)nn1)Nc1ccccc1Br | 107%
17 | COc1cc(-c2nc(SCc3ccc(C)cc3)[nH]c(=O)c2C#N)ccc1OCc1ccccc1 | 103%

Row | Compound | growth
18 | CC(C)N=C(N/C(N)=N/c1nc2ccccc2s1)NC(C)C | 58.5%
19 | O=C(Nc1cc(Cl)cc(Cl)c1)Nc1ccc2oc(=O)ccc2c1 | 23.9%
20 | CS(=O)(=O)c1nccc(-c2c(-c3ccc(F)c(OCc4ccccc4)c3)nc3sccn23)n1 | 80.5%
21 | COc1ccc(C2C(C#N)=C(N)Oc3c2sc2ccc(C)cc32)cc1 (centres undefined) | 42%
22 | C#C[C@]1(O)CC[C@H]2[C@@H]3CC=C4c5sc(-c6ccccn6)nc5CC[C@]4(C)[C@H]3CC[C@@]21C | 24.5%
23 | COc1ccc(OC)c([C@H]2c3[nH]c4ccccc4c3C[C@H]3C(=O)N(CCCCCCC(=O)NO)CC(=O)N23)c1 | 99.5%
24 | Cc1cnc2nc(NN)[nH]n12 | 103%
25 | COc1ccc(-c2nc3cc(Cl)c(Cl)cc3n2CC(=O)N=Nc2c(O)[nH]c3ccc(Br)cc23)cc1 | -17.3% (active)
26 | O=C(NCCCCCCNC(=O)c1c2c(nc3ccccc13)-c1cccnc1SC2)c1c2c(nc3ccccc13)-c1cccnc1SC2 | 76.5%
27 | COc1ccc(-c2ccc3c4c(cccc24)C(=O)N(N2C(=O)c4cccc5cccc(c45)C2=O)C3=O)cc1 | 99.2%
28 | COc1ccc(-c2nc3cc(Cl)c(Cl)cc3n2CC(=O)N=Nc2c(O)[nH]c3ccc(Cl)cc23)cc1 | 24.7%
29 | CCOC(=O)c1c(NCC(=O)Nc2ccc(Br)cc2)sc2c1CCCC2 | 21.2%
30 | CN1C(=O)/C(=C/C=C/c2ccco2)SC1=S | 84.9%
31 | COc1ccc(-c2nnc(SCc3ccc(O)c4ncccc34)o2)cc1 | 38.2%
32 | C#CCOc1ccc(/C=N/Nc2nc(-c3cc4cc(Br)cc(Br)c4oc3=O)cs2)cc1 | 99.7%
33 | CS(=O)c1nccc(-c2c(-c3ccc(F)c(OCCc4ccc(F)cc4)c3)nc3sccn23)n1 (centres undefined) | 95.3%
34 | O=C1[C@@H]2Cc3c([nH]c4ccccc34)[C@H](c3c(Cl)cccc3Cl)N2C(=O)CN1C1CCN(Cc2c(F)cccc2F)CC1 | 99.2%
